Results reported in PubChem BioAssay AID1220 (Sanford-Burnham Center for Chemical Genomics, 2008).
About 1,300 (0.68%) of roughly 190,000 compounds were called active. The sample holds actives, similar compounds and a random draw of the others, so the mix is not that of the screen. No stated cut-off is given here; in the data, active means inhibition above about 50%; inactive means the rest.

target: Mannose-6-phosphate isomerase (Homo sapiens) (UniProt P34949); experiment: human PMI inhibitors, high substrate, primary screen, biochemical, fluorescence intensity, high mannose 6-phosphate (AID 1220); settings: recombinant PMI enzyme, coupled fluorescence intensity; at 20 µM; active compounds read high
Sequence (P34949 whole entry, looked up): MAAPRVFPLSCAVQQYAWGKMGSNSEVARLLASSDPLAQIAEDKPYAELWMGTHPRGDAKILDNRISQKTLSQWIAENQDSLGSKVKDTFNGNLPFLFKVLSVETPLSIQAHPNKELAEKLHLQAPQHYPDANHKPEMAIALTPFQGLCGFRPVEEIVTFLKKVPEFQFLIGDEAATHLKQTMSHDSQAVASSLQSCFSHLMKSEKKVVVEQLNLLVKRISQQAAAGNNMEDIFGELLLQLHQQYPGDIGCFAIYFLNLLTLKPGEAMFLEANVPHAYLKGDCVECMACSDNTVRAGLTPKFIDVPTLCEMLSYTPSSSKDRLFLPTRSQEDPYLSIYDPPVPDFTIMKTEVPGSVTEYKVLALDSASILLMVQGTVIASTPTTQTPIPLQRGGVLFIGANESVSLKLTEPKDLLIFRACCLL

inhibition, inactive:
COC(=O)c1cc(OC)c(OC)cc1NC(=S)Nc1cccc(C(C)=O)c1 -8%, CC(C)(C)P(=O)(CO)c1ccccc1 (centres undefined) 1.7%, CC(=O)OCc1c(F)c(F)c(-n2nc(C)cc2C)c(F)c1F 1.5%, CC(C)CC1NC(=O)N(CC(=O)N2CCCc3ccccc32)C1=O (centres undefined) -5.9%, O=C(NC(=S)Nc1nc(-c2ccc(Cl)cc2)cs1)c1cccs1 -11.6%, CCCNC(=O)Cc1c(O)c2ccccc2[nH]c1=O 6.5%, CCOC(=O)c1cc2c(ccn2C)n1Cc1ccccc1C 22.3%, O=S(=O)(O/N=C1\CCCc2ccccc21)c1ccc(Cl)cc1 -28.3%, CCN(CC(=O)NC1CCS(=O)(=O)C1)C(=O)/C=C/c1cccs1 (centres undefined) -0.6%, CCc1cccc(NC(=O)CS(=O)Cc2nc(-c3ccc(C)cc3)oc2C)c1 (centres undefined) 6.8%, COc1ccc(NC(=S)NC(C)Cc2cccs2)cc1 (centres undefined) 3.7%, S=C(Nc1ccc2nc(-c3ccccn3)c(-c3ccccn3)nc2c1)N1CCOCC1 -7.8%, COc1cc(OC)c(Cl)cc1N 44.9%, C/C(CC(=O)Nc1ccc(Cl)c(C(F)(F)F)c1)=N\NC(=O)c1cc2ccccc2cc1O -5.7%, FC(F)(F)C1=CC(c2ccccc2)=NCCN1 0.2%, Cc1cc2nn(-c3cccc4ccccc34)nc2cc1NC(=O)c1cccs1 15.2%, O=[N+]([O-])c1ccc(/C=N/N=C/c2ccc([N+](=O)[O-])o2)o1 24.5%, Cc1cc(C)nc(N2N=C(C(C)(C)C)CC2=O)n1 -15%, O=C(O)Cc1ccc(NC(=O)c2cnccn2)cc1 -9.7%, COCCn1c(N)c(C(=O)OCc2ccccc2)c2nc3ccccc3nc21 49.4%, CCOC(=O)c1c(C)n(C)c2ccc(O)c(CN3CCCCC3)c12 8.7%, COC(=O)c1cccc([N+](=O)[O-])c1CN1CCCC(C(N)=O)C1 (centres undefined) -6.5%, O=C(Cn1cnc2ccccc2c1=O)NCc1cccs1 36.2%, CC1(C)CC2CC(C)(CN2C(=O)COc2cccc3ccccc23)C1 (centres undefined) 2.7%, CCS(=O)(=O)c1ccc(-c2csc(-c3ccccc3Cl)n2)c(Cl)c1Cl 5.5%, Cc1ccc(C2=NN(CC(=O)NCc3cccs3)C(=O)CC2)cc1 3.3%, CN(C(=O)c1cccnc1)c1nnc(-c2ccccn2)s1 2%, CCOc1cc(NC(=S)NCC2CCCO2)c(OCC)cc1NC(=O)c1ccccc1 (centres undefined) 17.7%, C=CCNC1=C(Cl)C(=O)c2ccccc2C1=O 38.6%, COc1cccc(CN(c2ccc3c(c2)CCC3)S(=O)(=O)c2ccc(-n3cnnn3)c(OC)c2)c1 -3.4%, CC(=O)CC(=O)Nc1ccc(C(N)=O)cc1 6.1%, CN(CCO)c1nc(N)c2c(N)nc3c(c2c1C#N)CC(=O)N3Cc1cccs1 33.7%, O=C(O)CCc1ccc(-c2cccs2)n1CCc1ccccc1 3.8%, CCc1nnc(N/N=C/c2ccccc2F)n1N 5.2%, O=C(Cn1cncn1)N/N=C/c1ccc(Cl)cc1 -5%, COC(=O)c1nc2nc(C)cc(=O)n2[nH]1 3.3%, Cc1nc2ccc3[nH]snc3c2n1 2.6%, CC1(C)Oc2cc(N)c([N+](=O)[O-])cc2O1 28.1%, O=[N+]([O-])c1cccc(S(=O)(=O)c2cccc([N+](=O)[O-])c2)c1 -1.5%, CC(=O)Nc1ccc(S(=O)(=O)N=S(C)(C)=O)cc1 15.7%, CC1=CC(C)(C)N(C(=O)CSc2ncn[nH]2)c2ccccc21 -9.5%, CC1CN(C(NC(=O)c2ccccc2)C(Cl)(Cl)Cl)CC(C)O1 (centres undefined) -6.4%, NC(=O)c1cccc(S(=O)(=O)N2CC(c3ccccc3)CC2=O)c1 (centres undefined) 5.1%, Cc1n[nH]c(=S)n1/N=C/c1ccc(-c2ccccc2[N+](=O)[O-])o1 21.2%, O=C(CN1N=C(c2ccccc2)CCC1=O)NCc1cccs1 6.5%, C=CCSc1nc2sc3c(c2c(=O)n1CC=C)CCc1ccccc1-3 33.5%, COCCSc1nnc(NC(=O)C2CCCCC2)s1 -1.4%, CC1(CC(=O)N/N=C/c2ccc(OCc3ccc(Cl)cc3Cl)cc2)OCCCO1 10.6%, COC(=O)c1c(-c2ccc(C)cc2)csc1NC(=O)C1CC=CCC1C(=O)O (centres undefined) 2.6%, COc1ccccc1-n1c(CNC(=O)c2cccc([N+](=O)[O-])c2C)n[nH]c1=S -7.8%, Cc1cc(C)c(S(=O)(=O)n2nc(C)c(Br)c2C)c(C)c1 -6.9%, Cc1cc(C)c(C(=O)COc2cccnc2[N+](=O)[O-])cc1C 24.3%, C=CCn1c(SCC)nc2sc3c(c2c1=O)CCc1ccccc1-3 5.8%, CC1CCCC(NC(=O)COC(=O)CSc2ccc3ccccc3c2)C1C (centres undefined) 7.7%, CCN1C(=O)/C(=C\c2ccc3c(c2)OCO3)C(C(=O)OC)=C1C -6.5%, COc1ccc(NC(=S)Nc2ccc(N(C)C(C)=O)cc2)cc1 17.5%, CCCC(=O)Nc1nnc(C2CCCO2)s1 (centres undefined) 17.6%, Cc1c2cc(O)c(=O)cc-2oc2cc(O)c(O)cc12 28.8%, O=C1N/C(=C/c2ccc(N3CCOCC3)o2)C(=O)N1c1cccc(Cl)c1 15.3%, COc1ccccc1/C=N/NC(=O)c1ccccc1Cl 2.7%, COc1cc2c(cc1NC(=O)CSc1cccc[n+]1[O-])oc1ccccc12 -6.2%, Cc1ccc(OCC(=O)N/N=C\c2c(C)[nH]n(-c3ccccc3)c2=O)c([N+](=O)[O-])c1 -3.5%, CC(=O)Nc1cc(C(=O)N2CCCC2)ccc1S(=O)(=O)c1ccc(Cl)cc1 2.8%, COc1ccc(CCNC(=O)CCCn2nc(C)c([N+](=O)[O-])c2C)cc1OC 8.3%, Cc1cccc(-n2nnc3c(=O)n(CC(=O)Nc4cc(C)on4)cnc32)c1 -4.2%, Cc1ccccc1C(=O)NNC(=O)C12CC3CC(CC(C3)C1)C2 7%, N#Cc1ccsc1NC(=O)CN1CCN(c2ccccc2)CC1 7.6%, CC(C)C(c1nnnn1Cc1ccc(F)cc1)N1CCSCC1 (centres undefined) 4.6%, CC(=O)N1c2ccccc2NC2=C(C(=O)CCC2)C1c1cccnc1 (centres undefined) 6.7%, O=c1cc(N2CCCCCC2)[nH]c(=O)n1-c1ccccc1Cl -6.5%, CN(CC(=O)N1CCCCC1)S(=O)(=O)c1cccc2cccnc12 13.4%, CC(C)CC[n+]1ccn(C2=C([O-])c3ccccc3C(=O)/C2=N\S(=O)(=O)c2ccccc2)c1 47%, CCOP(=O)(CC(C(C)=O)C(O)c1ccccc1)OCC (centres undefined) 11.7%, Cn1c(=O)c(-c2ccccc2)nc2ccccc21 4.9%, CCC(=O)NC(=S)Nc1cccc(NC(=O)c2ccco2)c1 9.6%, CCOc1cc(N2CCOCC2)c(OCC)cc1NC(=O)CSc1n[nH]c(N)n1 37.1%, Cc1ccc(OCC(O)CN2CCN(CC(O)COC(C)C)CC2)c(C(C)(C)C)c1 (centres undefined) -2.3%

inhibition, active:
CCN(CC)c1cc(NCCO)c([N+](=O)[O-])c2nonc12 57.4%, Cc1cccc(/C=N/NC(=O)CNc2cccc3ccccc23)n1 61.8%, COn1c(C)c(C(C)=O)c2c3nonc3ccc21 58%, COc1ccc(NC(=S)Nc2ccc3snnc3c2)cc1 54.2%, COc1ccccc1-c1nc2cc3ccccc3cc2nc1-c1ccccc1OC 50.1%, Nc1cnccc1C(=O)O 63.7%, CCOc1ccccc1NC(=O)COC(=O)C(CC)c1ccccc1 (centres undefined) 64.5%, CCCCN1C(=O)Cc2c1nc(N)c1c(N)nc(N(CCC)CCC)c(C#N)c21 56%, COCCNC(=O)c1c(N)n(-c2ccccc2)c2nc3ccccc3nc12 55.1%, CN(C)/C=C/C(=O)c1cc(N2CCOCC2)ccc1[N+](=O)[O-] 55.9%, COc1ccc2ccccc2c1C1CC(=O)N2CN(C3CCCCC3)CSC2=C1C#N (centres undefined) 52.1%, Cc1nn(-c2ccccn2)c2c1-c1nc(N3CCOCC3)ncc1CC2 57.5%, COc1ccccc1NC1=C(NC(C)=O)C(=O)c2ccccc2C1=O 60.1%, CCOc1cc(N2CCOCC2)c(OCC)cc1NC(=O)COC(=O)[C@@H]1CCCN1S(=O)(=O)c1ccccc1F 53%, CC(C)CCNC(=O)C(CC(C)C)N(Cc1ccc2c(c1)OCO2)C(=O)c1snc(C(N)=O)c1N (centres undefined) 51%, COc1ccc(CCn2c(N)c(C(=O)NCc3ccco3)c3nc4ccccc4nc32)cc1OC 51.6%, Cc1nc2ccc(Nc3nc4cc(S(=O)(=O)N5CCOCC5)ccc4o3)cc2s1 61.9%
